ALDH1A1 block – qHTS Assay for Inhibitors of Aldehyde Dehydrogenase 1 (ALDH1A1). Aldehyde dehydrogenase 1A1 (Homo sapiens), P00352. Purified ALDH1A1, NADH fluorescence, propionaldehyde substrate. Potency, µM (doses to about 75.3 µM), inactives show at the highest dose activity, negative = inhibition, hits mostly inhibitors. actives 7.3% (n = 220,000);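 note: potency is the fitted concentration of half-maximal effect; plate controls were no enzyme wells and a reference inhibitor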
HPGD block – qHTS Assay for Inhibitors of HPGD (15-Hydroxyprostaglandin Dehydrogenase). AID 894, 2007. Potency, µM, inactives show at the highest dose activity change, negative = inhibition, actives largely listed as inhibitors. purified HPGD, NADH fluorescence kinetic, PGE2 substrate. 15-hydroxyprostaglandin dehydrogenase [NAD(+)] (Homo sapiens), P15428. actives 4.3% (n = 150,000); note: potency is the fitted concentration of half-maximal effect
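20 nM HPGD preincubated 15 min at room temperature with compound in 50 mM Tris-HCl pH 8, 0.01% Tween 20. Started with 1 mM NAD+ and 30 uM prostaglandin E2; NADH fluorescence (360/450 nm) read 5 times over 30-s intervals, last minus first.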
Lamin A splicing – qHTS Assay for Modulators of Lamin A Splicing. actives 0.01% (n = 200,000). Potency, µM (series often up to 46.1 µM), for the others: top-dose ratio change, negative = inhibition, most hits filed as inhibitors. HeLa LMNA splicing GFP/RFP minigene ratio, 48 h; active = well fitted inhibition curve with a large enough effect in the signal ratio, with a control signal flat, not every such curve was filed as active; inconclusive = small, poorly fitted or top-dose-only effect, or effect the other way, or a change in a side signal; the % refers to the signal ratio; note: potency is the fitted concentration of half-maximal effect
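Read-out is the ratio of GFP to DsRed2 object intensity, acquired by 488 nm laser-scanning cytometry on HeLa lamin A-EGFP minigene reporter cells. Compound incubation 48 hrs at 37 °C in Opti-MEM with 2% FBS; DMSO 0.5% final.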
PNC inhibitor – High Content Assay for Compounds that inhibit the Assembly of the Perinucleolar Compartment | activity change (PNC), negative = inhibition, % at 10 µM | PC3M PTB-GFP, PNC prevalence imaging, 16 h; hits give low values | AID 2417, 2010 | actives 3.1% (n = 140,000);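 active = readout at or below -70, meaning at least 70% loss of cells showing the perinucleolar compartment, a nuclear body marking cancer cells; inconclusive = readout between -30 and a set limit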;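 note: plate controls were DMSO wells for no effect and camptothecin positive control wells for full effect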
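Compounds are pinned in duplicate onto adhered PC3M cells stably expressing GFP-tagged PTB and incubated 16 h at 37 C. Cells are then fixed, nuclei stained with Hoechst, and PNC-positive cells counted.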
12-hLO inh – qHTS Assay for Inhibitors of 12-hLO (12-human lipoxygenase) | Polyunsaturated fatty acid lipoxygenase ALOX12 (Homo sapiens), P18054 | purified 12-hLO, xylenol orange hydroperoxide absorbance | Potency, µM (highest dose often 57.1 µM), for inactives: at the highest dose activity change, negative = inhibition, most hits filed as inhibitors | actives 0.12% (n = 150,000) | AID 1452, 2008; active = well fitted inhibition curve with a large enough effect; inconclusive = small, poorly fitted or top-dose-only effect; note: potency is the fitted concentration of half-maximal effect; nearly all actives have a fitted effect of over 55% in size
Target sequence (P18054 whole entry, looked up): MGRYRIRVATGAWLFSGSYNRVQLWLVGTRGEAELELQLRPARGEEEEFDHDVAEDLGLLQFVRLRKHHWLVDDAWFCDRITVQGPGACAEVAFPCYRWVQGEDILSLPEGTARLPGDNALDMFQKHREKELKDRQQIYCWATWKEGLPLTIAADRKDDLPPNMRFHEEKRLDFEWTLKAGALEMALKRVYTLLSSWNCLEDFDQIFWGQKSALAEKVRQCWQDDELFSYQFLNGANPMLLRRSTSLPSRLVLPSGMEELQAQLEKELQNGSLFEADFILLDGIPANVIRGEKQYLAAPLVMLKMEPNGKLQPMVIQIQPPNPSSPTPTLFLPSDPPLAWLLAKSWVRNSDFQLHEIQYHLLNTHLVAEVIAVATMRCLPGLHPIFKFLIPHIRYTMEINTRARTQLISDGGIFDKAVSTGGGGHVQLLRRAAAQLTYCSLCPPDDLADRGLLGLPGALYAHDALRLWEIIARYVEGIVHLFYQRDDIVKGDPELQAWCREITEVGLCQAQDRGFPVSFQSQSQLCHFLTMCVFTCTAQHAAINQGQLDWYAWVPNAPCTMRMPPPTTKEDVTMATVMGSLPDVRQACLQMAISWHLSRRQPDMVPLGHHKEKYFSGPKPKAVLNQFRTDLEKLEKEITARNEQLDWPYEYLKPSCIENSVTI
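Purified human 12hLO (150 nM final) was preincubated with compounds for 15 min at room temperature in 25 mM Hepes pH 7.0, 0.01% Triton X-100, then reacted with 40 uM arachidonic acid for 30 min. Hydroperoxide was detected with ferrous iron/xylenol orange.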
Active calls of the source: *; ? = inconclusive; nt = no result given; [ ] = remark or other dose. Only some compounds are listed: those with a hit (about 10% of all), similar ones and a draw of the others. Unless noted, calls come from the whole dose curve; as a rule, active = well fitted inhibition curve with a large enough effect (not every such curve was filed as active); inconclusive = small, poorly fitted or top-dose-only effect, or another doubt; inactive = no such curve, though single readings can be large or run the other way. Unless noted, % is set by controls: 0 for no effect and ±100 for the full control effect.

SMILES | ALDH1A1 block | HPGD block | Lamin A splicing | PNC inhibitor | 12-hLO inh
CC(C)CN1CC2(CCN(C(=O)c3cccc(F)c3)CC2)C1 | -5% | -12% | nt | nt | 4%
Cc1ccc(S(=O)(=O)N(CC(=O)O)c2ccc(Cl)cc2)cc1 | 3% | -6% | nt | nt | -5%
Cc1ccccc1OCCN1C(=O)C(=O)c2cccc(C)c21 | 0.22µM* | -21% | -12% | 138 | -1%
COc1ccc(CCNC(=O)CCn2c(SCC#N)nc3ccccc3c2=O)cc1OC | 20µM* | -2% | 10% | -8 | -3%
O=C(c1ccc2c(c1)N(Cc1cccc(Cl)c1)C(=O)c1ccccc1S2(=O)=O)N1CCN(c2ccccn2)CC1 | 20µM* | nt | ? | nt | nt
Cc1ccc(/C=N/Nc2nnc(Cc3ccccc3)c(=O)[nH]2)o1 | 17% | nt | nt | nt | nt
NS(=O)(=O)c1ccc(NC(=S)NCc2ccc(Cl)cc2)cc1 | 22µM* | 20µM* | 10% | 54 | -7%
COc1ccccc1-n1c(C)nc2cc(C(=O)O)ccc21 | -14% | -23% | -3% | 43 | 5%
COc1cc2c(cc1NC(=O)CN1CCN(S(=O)(=O)c3ccc(C)cc3)CC1)oc1ccccc12 | 7% | ? | 5% | ? | 0%
S=C(Nc1ccc(Cl)c(Cl)c1)N1CCOCC1 | 7% | -1% | ? | -19 | 2%
Cc1ccc(-n2cc(-c3ccccc3)c3c(NC4CCCC4)ncnc32)cc1 | nt | nt | -17%[46 µM] | nt | nt
c1cncc(-c2cc(-n3ccnc3)ncn2)c1 | -12% | nt | 0% | nt | nt
O=C(O)CCCN1C(=O)/C(=C/c2ccc(-c3nc4ccccc4s3)o2)SC1=S | ? | 18µM* | 16% | 41 | 2%
COc1cccc2c1Oc1ncccc1N(C(=O)Nc1cccc(Cl)c1)C2 | nt | nt | 19%[46 µM] | nt | nt
O=C(CCS(=O)(=O)Cc1ccccc1)N1CCc2ccccc2C1 | ? | -5% | 2% | 7 | 0%
c1ccc(Cn2nnnc2CN2CCN(c3ncccn3)CC2)cc1 | 11µM* | -3% | -2% | -21 | 2%
C=CCOC(=O)C(C(C)=O)C(NC(=O)OC)c1ccc(Cl)cc1 (stereo unspecified) | 11%[13.5 µM] | nt | nt | nt | nt
Cc1ccc(S(=O)(=O)c2nc(S(C)(=O)=O)sc2N(C)C)cc1 | -14% | -1% | 3% | ? | 3%
CC/C(=N/Nc1ccccc1)c1cnnc(-c2ccccc2)n1 | 10µM* | -19% | 0% | 428 | -13%
Cc1ccc(CN2C(=O)N/C(=C\c3ccc(N4CCOCC4)cc3)C2=O)cc1 | -3% | -8% | 1% | -6 | -4%
Nc1nnnn1/N=C/c1ccc(N2CCCCC2)c([N+](=O)[O-])c1 | 0.071µM* | -14% | -17% | -2 | 3%
CO[C@H]1COC(=O)C/C=C\[C@@H](C)COC(=O)[C@H]2CCCN2C(=O)C/C=C\[C@H]1C | 8%[13.5 µM] | nt | nt | nt | nt
CCOCCCNC(C(=O)Nc1ccc(OC)c(Cl)c1)c1ccccc1 (stereo unspecified) | 2.2µM* | nt | 10%[46 µM] | nt | nt
CCOc1ccc(C(=O)Nc2ccc3c(c2)OCO3)cc1OCC | 1% | -3% | -6% | ? | -1%
CN1CCCC2(CCN(C(=O)c3cnccn3)CC2)C1 | 4% | -10% | nt | nt | 4%
SMILES | ALDH1A1 block | HPGD block | Lamin A splicing | PNC inhibitor | 12-hLO inh
COc1ccc(OCC(=O)c2c(O)c3ccccc3oc2=O)cc1 | ? | 22µM* | -15% | -6 | -8%
Cc1ccc(/C([O-])=C(/C(=S)NCc2ccco2)[n+]2ccccc2)cc1 | -7% | -11% | -2% | 18 | -7%
COC(=O)Cn1c(O)c(N=NC(=O)c2ccc3c(c2)OCO3)c2ccccc21 | 1.8µM* | nt | 15%[46 µM] | nt | nt
COCCn1c(SCC(=O)N2CCCc3ccccc32)nc2c(c1=O)SC(C)C2 (stereo unspecified) | 20µM* | -19% | -10% | -108* | 8%
Nn1c(-c2ccco2)n[nH]c1=S | -11% | -20% | -4% | -24 | -2%
CN1CCN(C(=O)c2cnn3c(C(F)(F)F)cc(-c4ccc5c(c4)OCO5)nc23)CC1 | ? | 25µM* | -15% | 16 | -1%
O=c1c2cnn(-c3ccccc3)c2nnn1/N=C/c1cccnc1 | 0.4µM* | -7% | 2% | 23 | -4%

High-throughput results from PubChem.
